High-throughput results as filed in PubChem.
Most compounds without a hit are left out; they make up all but 2.1% or so of the library.
LDHA block: inhibitors of human lactate dehydrogenase A; activity change, % (values are at about 110 or 230 µM); AID 1347041; purified LDHA, NADH/diaphorase-resazurin fluorescence; stronger effect = lower value; 480,000 tested, 0.15% active; P00338; in the data active = activity change below about -30%;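 note: plate controls were DMSO wells for no effect and wells without enzyme for full effect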
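LDH5 2 nM; NADH 0.06 mM, pyruvate 0.2 mM; 200 mM Tris pH 7.4, EDTA, Tween-20; 5 min RT. Detection: diaphorase 0.133 mg/mL + resazurin 37 µM, fluorescence ex540/em590 at 0 and 20 min; normalized to enzyme-free and DMSO wells.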
D2 antagonist: D2 dopamine receptor (human) antagonism; HEK293 TREx D2 cells, calcium flux, dopamine EC80; inhibition, % at 10 µM; 340,000 tested, 2% active; AID 485344; in the data active = inhibition above about 30%; inactive = below that, where a call was filed; note: 0% is about no effect
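Dopamine at EC80 is the agonist stimulus; test compounds precede it by 180 s. Calcium flux read kinetically in a force-coupled, inducible HEK293 T-REx D2 cell line.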
D2 ag-1: activates the human D2 dopamine receptor. P14416. HEK293 T-REx D2 cells, calcium flux agonist mode. activation, % at 2 µM. 340,000 tested, 0.53% active;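 active = activation over 3 SD above normal in the single-dose calcium agonist read, cut at about 30% in these data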; note: 0% is about no effect
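HEK293 Trex D2 cells, tetracycline-induced, o/n 30 C 5% CO2; no-wash Ca dye, RT 30–90 min; 10-cycle baseline, 23 nl cpd added, kinetic Ca read 180 s; agonist hits = positive Ca response.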
D2 PAM-1: D2 dopamine receptor (human) potentiation; potentiation, % at 10 µM; P14416; AID 485347; 340,000 tested, 0.34% active; HEK293 T-REx D2, calcium flux, EC20 dopamine potentiation;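 active = potentiation over 3 SD above the plate norm, cut at about 30% in these data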; note: 0% is about no effect
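Cells plated with tetracycline inducer and held overnight at 30 C; calcium dye loaded 30–90 min at room temperature; baseline taken, compound added and read 180 s; EC20 dopamine then added and read 180 s.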
D2 ag-2: agonists of human D2 dopamine receptor (beta-arrestin). DiscoveRx PathHunter D2 beta-arrestin, luminescence, 90 min; 100% = 57 uM dopamine signal. activation, % (test concentration not listed). 360,000 tested, 0.084% active. AID 624465; in the data active = activation above about 40%
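Agonist mode: compounds alone added to overnight-plated D2 PathHunter cells for 90 min at 37 C, with 57 uM final dopamine (EC100) defining full response. Beta-arrestin recruitment detected by chemiluminescent reagent, read after 1 h at ambient temperature.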
D2 PAM-2: potentiates the human D2 dopamine receptor allosterically; P14416; DiscoveRx D2 beta-arrestin cells, luminescence, 90 min; 100% = 57 uM dopamine signal; potentiation, % (no concentration beside the values); 360,000 tested, 0.23% active; in the data active = potentiation above about 50%
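D2 cells co-treated with compound plus 50 nM dopamine (EC20) for 90 min at 37 deg C to detect potentiation. Beta-arrestin recruitment was read as enzyme-fragment luminescence after 1 h at ambient temperature. Full response was set by 57 uM dopamine.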
D3 ag: confirmation of human D3 dopamine receptor agonists, beta-arrestin | shares compounds with D2 ag-1 | DiscoveRx D3 beta-arrestin cells, luminescence, 90 min | Potency, µM (doses to about 76.9 µM), for the others: top-dose activation, most hits filed as activators | 2,300 tested, 4% active;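 note: potency is the fitted concentration of half-maximal effect; 100% = dopamine control response; nearly all actives have a fitted effect of over 70% in size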
Target sequence (P35462 whole entry, looked up): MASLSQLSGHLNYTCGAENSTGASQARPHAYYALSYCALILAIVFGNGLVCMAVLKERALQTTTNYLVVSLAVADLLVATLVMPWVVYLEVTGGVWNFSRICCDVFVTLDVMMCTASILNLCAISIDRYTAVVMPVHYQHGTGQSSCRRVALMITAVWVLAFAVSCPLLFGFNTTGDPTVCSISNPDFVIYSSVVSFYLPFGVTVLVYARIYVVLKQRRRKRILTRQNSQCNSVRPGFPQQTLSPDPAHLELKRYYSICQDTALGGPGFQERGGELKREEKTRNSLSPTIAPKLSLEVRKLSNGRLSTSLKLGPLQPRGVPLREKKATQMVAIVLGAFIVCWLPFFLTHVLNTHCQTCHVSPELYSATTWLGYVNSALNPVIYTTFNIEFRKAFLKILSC
D2 ag-3: D2 receptor agonism, beta-arrestin counterscreen | shares compounds with D2 ag-1 | DiscoveRx PathHunter D2 beta-arrestin, luminescence, 90 min; response scale: percent relative to full dopamine signal | Potency, µM (titrated, usually from 76.9 µM), for inactives: at the highest dose activation, most hits filed as activators | 2,300 tested, 5.9% active; note: potency is the fitted concentration of half-maximal effect; % of control where 0% means no effect; nearly all actives have a fitted effect of over 70% in size
* = called active by the depositor; nt = no result shown. Unless noted, calls come from the whole dose curve; as a rule, active = well fitted activation curve with a large enough effect; inconclusive = small, poorly fitted or top-dose-only effect; inactive = flat fitted curve, though single readings scatter.

SMILES | LDHA block | D2 antagonist | D2 ag-1 | D2 PAM-1 | D2 ag-2 | D2 PAM-2 | D3 ag | D2 ag-3
COc1ccc2c(=O)c(Oc3ccccc3OC)c(C)oc2c1 | -16 | nt | nt | nt | nt | nt | nt | nt
Cc1ccc(CNC(=O)C2CCCN2C(=O)Nc2ccc(C)cc2)cc1 (stereo not drawn) | -15 | 10 | -2 | -8 | -4 | -13 | nt | nt
COc1ccc(OCc2cc(C(=O)NC3CCc4ccccc43)no2)c(Cl)c1 (stereo not drawn) | -10 | -12 | 58* | -23 | -1 | -12 | -3% | -1%
O=C(COc1ccccc1)N(Cc1ccc(-c2ccc(Cl)cc2)o1)C1CCS(=O)(=O)C1 (stereo not drawn) | 1 | nt | nt | nt | nt | nt | nt | nt
O=C(Nc1oc2ccccc2c(=O)c1-c1ccccc1)c1ccccc1 | -16 | nt | nt | nt | nt | nt | nt | nt
COC(=O)c1ccc(OCC(O)CN2CCN(CC(O)COc3ccc(C(=O)OC)cc3)CC2)cc1 (stereo not drawn) | -1 | 4 | 0 | 10 | -2 | -4 | nt | nt
CCN1CCN(CCn2c(=S)[nH]c3ccccc3c2=O)CC1 | -4 | 11 | 0 | -18 | -3 | -34 | nt | nt
CC(=O)c1cccc(NC(=O)c2ccccc2SC(C)C)c1 | -2 | nt | nt | nt | nt | nt | nt | nt
C[N+]1(CC#Cc2ccccc2)CCC(c2ccccc2)(c2ccccc2)CC1 | 5 | nt | nt | nt | nt | nt | nt | nt
COc1ccc(-n2ncc3c(NCc4ccco4)ncnc32)cc1 | -3 | -4 | -1 | 18 | 1 | -1 | nt | nt
COc1cccc(NC(=O)C(=O)c2c(C)[nH]c3ccccc23)c1 | 2 | nt | nt | nt | nt | nt | nt | nt
CCC(=O)N/C(N)=N/c1nc(C)c2cc(OC)ccc2n1 | 5 | nt | nt | nt | 1 | -8 | nt | nt
COc1ccc(CCC(=O)Nc2ccc(N3CCOCC3)c(S(=O)(=O)Nc3ccc(OC)cc3)c2)cc1 | -7 | nt | nt | nt | -3 | -9 | nt | nt
Cc1ccc2c(C)c(CCC(=O)NC3CCN(C)CC3)c(=O)oc2c1 | -9 | nt | nt | nt | nt | nt | nt | nt
CCCNC(=O)C(Cc1ccc(Cl)cc1)NC(=O)c1ccc(C#N)cc1 (stereo not drawn) | -5 | 2 | 0 | 1 | -9 | -1 | -2% | -4%
Cc1cc(C)c2oc(=O)cc(CN3CCN(CCc4ccccn4)CC3)c2c1 | -8 | nt | nt | nt | nt | nt | nt | nt
